This is part of a sample that, as a whole, favours compounds with a hit. Of some 83,000 tested, about 20% had one in any assay.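 Negative percent growth values reflect cell death: -40 means 40% of the cells present at the start died, and -100 means all died.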 Unmarked numbers belong to inactive results. Activity calls are given as the source filed them.

Our source for the growth values is PubChem BioAssay (NCI).

The experiment relates to SNB-19 CNS. In words: NCI-60 one-dose screen, 48 h (100 = growth as untreated, 0 = no growth, -100 = all killed). The settings on record: 10 µM unless noted. As for the experimental part: Growth inhibition of the SNB-19 human tumor cell line is measured as a screen for anti-cancer activity. Cells are grown in 96 well plates and exposed to the test compound for 48 hours. Compounds are tested at a single concentration, which is 10^-5 M for most compounds. The reported endpoint is percent growth (GI% or GIPRCNT), where numbers from 0 - 100% represent growth inhibition, and numbers from -100% - 0 represent cell death. For example, a value of 40 represents 60% growth inhibition. A value of 0 means no net growth occurred over the course of the experiment. A value of -40 indicates 40% of cells at the beginning of the experiment died by the end of the experiment. A value of -100 means all cells are dead at the end of the experiment.
NCI-60 Human Tumor Cell Lines Screen was performed using the standard one-dose NCI protocol, which is described in more detail at https://dtp.cancer.gov/discovery_development/nci-60/default.htm.
Compounds with GIPRCNT values below 10 were considered active. Activity score was based on GIPRCNT using the following formula: […]
Score is 0 for GIPRCNT values of 100 or above, 50 for GIPRCNT values of 0, and 100 for GIPRCNT values of -100.
For `CN(C)CCn1c2ccc(Br)cc2c2nc3ccccc3nc21`, the growth is 31.6%.
As to `CCCCNC(=O)Oc1ccc(/C(=C(\C)c2ccccc2)c2ccc(OCCN3CCCCC3)cc2)cc1`, the growth was 71.5%.
Next, `COc1cc(/C(C)=C(\c2ccc(Cl)cc2)c2ccc(OCCN3CCCC3)cc2)ccc1F`: 79.8%; `CCOC(=O)[C@@H](C)C[C@H](Cc1ccccc1)NC(=O)c1csc([C@@H](C[C@H](C(C)C)N(C)C(=O)[C@@H](NC(=O)[C@H]2C[C@H](O[Si](C)(C)C(C)(C)C)CCN2C)C(C)C)OC(C)=O)n1`: 5.09% [9.25 µM] (active).
Next, `COc1ccc(/C=C/c2nc(Nc3ccc(S(=O)(=O)NC(C)=O)cc3)c3ccccc3n2)cc1`: 78.9%; `Brc1ccc2[nH]cc(-c3cncn3CCc3ccccc3)c2c1`: 65.6%.
As for `NNC(=O)c1ccc(-n2nc(-c3ccccc3)c3ccccc32)cc1`, the figure is 66.1%.
For the compound `COc1cc2oc(-c3cccc(C(=O)Nc4ccc5c(c4)OCO5)c3)cc(=O)c2c(O)c1OC`, the growth is 72.1%.
Consider `O=C1c2ccccc2CCC12OC2c1cn(-c2ccccc2)nc1-c1ccc(Cl)cc1` (stereo not given), for which the growth is 91.9%.
Next, `COc1ccc(C(=O)c2cc(C)c(OC)c(C)c2)c(OC)c1NC(C)=O`: 22.9%; `COc1cc(/C=N/O)nc(-c2ccccn2)c1`: 23.1%; `CNC(=O)c1cccc(Cn2nc(C)c(NC(=O)c3ccc(COc4ccc(C(F)(F)F)cc4C)cc3)c2C)c1`: 46.8%.
As for `COC(=O)C1=C(C(=O)ON)C2C=CC1(C(Cc1ccccc1)Nc1ccccc1)O2` (stereo not given), the figure is 106%; as for `CN1CCN(c2ccc(NC3=C(Cl)C(=O)c4ncccc4C3=O)cc2C(F)(F)F)CC1`, 101%; as for `CCOC(=O)Nc1ccc(-c2ccc3c(c2)NC(=O)/C3=C\c2ccc[nH]2)cc1`, 99.3%.
Consider `COc1cccc(C(=O)NNc2nc(Cl)nc(N3CCN(C(c4ccccc4)c4ccccc4)CC3)n2)c1`, for which the growth was 77.4%.
As for `COc1cc(/C=N/NC(=O)c2cnn3c2NC(c2ccccc2)C3)ccc1Oc1ccccc1` (stereo not given), the figure is 39.2%; as for `COc1ccc(C/C(C)=C(/c2ccc(OCCCN(C)C)cc2)c2ccc(OC(C)=O)cc2)cc1`, 82.3%; as for `O=S(=O)(NCCCNc1nccc(-c2c(-c3cccc(F)c3)nc3sccn23)n1)c1cccc(F)c1`, 76.8%.
Next, `COc1ccc(NC(=O)c2cc(NCc3cc(O)ccc3O)ccc2O)cc1`: 90%; `CCCOC(=O)N[C@H]1CCc2cc(OC)c(OC)c(OC)c2-c2ccc(SC)c(=O)cc21`: 36.2%.
As for `N=C(N)c1ccc(OCCCCCCCCCCOc2ccc(C(=N)N)cc2)cc1`, the figure is -91.9% (active); as for `COc1cc2c(c(O)c1Br)C(=O)c1c(O)cc(C[C@H](C)O)cc1[C@H]2[C@H]1c2cc(C[C@H](C)O)cc(O)c2C(=O)c2c1cc(OC)c(Br)c2O`, 18.1%.
As to `COc1cc(/C=C\c2cc(/C=C\c3ccc(O)c(OC)c3)n(C(=O)COc3ccccc3)n2)ccc1O`, the growth is 14.8%.
Next, `CCOC(=O)c1cc(C#N)n2ccc3ccccc3c12`: 92.7%; `Cc1cc(C(=O)/C=C/c2ccc[nH]2)ccc1-n1ccc(C(F)(F)F)n1`: 85.1%.
As for `COc1ccc(/C=C(\C#N)n2nc3cccc(F)c3n2)cc1`, the figure is 94.6%; as for `O=C(Nc1ccc(-c2ccc3c(c2)NC(=O)/C3=C\c2ccc[nH]2)cc1)NC1CC1`, 92.6%; as for `O=c1c2c(c(=O)n1O)c1c3ccc[nH]c3nc1c1nc3[nH]cccc3c12`, 70.8%.
As for `N#Cc1cccc(-c2ccc3c(c2)NC(=O)/C3=C\c2ccc[nH]2)c1`, the figure is 91.2%.
As for `COC(=O)/C=C1\S/C(=N\NC(=O)c2cc3ccc2/C=C\c2ccc(cc2)/C=C\3)N(Cc2ccccc2)C1=O`, the growth was 56.9%.
As for `CC(C)(C)c1ccc(NS(=O)(=O)c2ccc3nc(NC(=O)c4cnccn4)[nH]c3c2)cc1`, the figure is 40%; as for `Cc1cccc(NC(=O)Nc2ccc(-n3cnc4cc(-c5ccc(O)cc5)ccc43)cc2)c1`, 28%; as for `COCCCN1CC(O)=C(c2nc(-c3ccc(C)cc3)cs2)C1=N`, 98.6%.
Next, `CC(C)N1C(=O)S/C(=C2/SC(=O)N(C(C)C)C2=O)C1=O`: 93.3%.
As for `CSc1nc2sc3cccc(Cl)c3n2c(=N)c1C#N`, the figure is 109%; as for `O=C1Nc2ccc(F)cc2/C1=C\c1c(-c2ccccc2)nc2ccccn12`, 75.4%.
As to `COc1ccc2c(c1)oc1c(C)c3c(c(C)c12)C(=O)N(N)C3=O`, the growth was 46.2%.
Next, `NC(=O)CSSCC(N)=O`: 101%; `COc1cc(/C=C\C(=O)O)ccc1OCc1ccccc1`: 99.2%.
